Source: PubChem BioAssay AID1159580 (chemical genetic matrix, 2015)
Hit rate of the full screen: of about 5,500 compounds, about 2,000 (36%) were called active. Another 18% or so got no clear call; they are omitted. Some of the results follow. A number with no mark means an inactive call. Rule as the data show it: active = normalized growth mostly below about 0.91 (no sharp cut-off); inconclusive = no clear call, values can overlap the other calls; inactive = mostly above about 0.92.

Experiment: chemical genetic growth profiling, strain panel (AID 1159580);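 also: tested at 20 µM; growth read once vehicle control cultures reached saturation at 30 °C; 1 = growth at the plate median or of vehicle wells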
Details: S. cerevisiae deletion strains, growth OD
[1] = locus YHR030C, strain SLT2, stronger effect = lower value
[2] = locus YHR079C, strain IRE1, stronger effect = lower value
[3] = locus YJL095W, strain BCK1, stronger effect = lower value
[4] = locus YJR066W, strain TOR1, stronger effect = lower value
[5] = locus YLR113W, strain HOG1, stronger effect = lower value
[6] = locus YNL183C, strain NPR1, stronger effect = lower value
[7] = locus YOR231W, strain MKK1, stronger effect = lower value
[8] = locus YPL256C, strain CLN2, stronger effect = lower value

| Compound | normalized growth [1] | normalized growth [2] | normalized growth [3] | normalized growth [4] | normalized growth [5] | normalized growth [6] | normalized growth [7] | normalized growth [8] |
| --- | --- | --- | --- | --- | --- | --- | --- | --- |
| CCc1oc2ccccc2c1C(=O)c1cc(Br)c(O)c(Br)c1 | 0.0985 (active) | 0.111 (active) | 0.101 (active) | 0.00147 (active) | 0.124 (active) | 0.06 (active) | 0.105 (active) | 0.13 (active) |
| O=C(O)c1ccccc1-c1c2cc(I)c(=O)c(I)c-2oc2c(I)c(O)c(I)cc12 | 0.991 | 1 | 0.992 | 0.903 | 0.942 | 0.93 | 1.02 | 1.01 |
